Assay results reported in PubChem BioAssay (NCATS).
Results filed as inconclusive are left out. Calls of active or inactive are those of the source. Calls follow the shape of the dose curve; as a rule, active = well fitted curve in the direction sought with a large enough effect; inconclusive = small, poorly fitted or top-dose-only effect, or another doubt; inactive = no such curve, though single readings can be large; an effect the other way counts as inactive or inconclusive.

What was measured:
[1] = SW1088 Cancer Cell Toxicity qHTS against the NCATS CANVASS Library (AID 1347350); also: nearly all actives have a fitted effect of over 75% in size
Outline: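 Quantitative HTS format: an 11-concentration series was applied to 1000 cells/well following a 4-hour attachment. Cultures ran 72 hours before ATP luminescence detection by CellTiter-Glo.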

[2] = HEK293 18hr Apoptosis Induction qHTS against the NCATS CANVASS Library (AID 1347357)
Outline: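 Caspase-3/7 luminescence (DEVD substrate, Caspase-Glo) after 18 h compound exposure of HEK293 cells, 500 cells/well; 11-point series; doxorubicin titration as control.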

[3] = HPAF-II 12hr Apoptosis Induction qHTS against the NCATS CANVASS Library (AID 1347358)
Outline: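 Cells plated at 500 per well are dosed with compound and incubated 12 hours at 37 degrees C. Caspase-Glo 3/7 reagent is added and, after 15 min at room temperature, luminescence proportional to caspase activity is measured.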

[4] = HEK293 24hr Apoptosis Induction qHTS against the NCATS CANVASS Library (AID 1347359)
Outline: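 HEK293 cells, 500 per well, exposed to an 11-point compound series for 24 hours at 37 degrees C. Caspase 3/7 activity read by Caspase-Glo luminescence (DEVD substrate) after 15 min at room temperature.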

[5] = HPAF-II 18hr Apoptosis Induction qHTS against the NCATS CANVASS Library (AID 1347360)
Outline: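 Caspase-Glo 3/7 luminescence (DEVD substrate) after 15 min RT; HPAF-II, 500 cells/well, 18 h compound exposure at 37 degrees C, qHTS series; doxorubicin control 0.1nM - 4uM.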

[6] = HEK293 12hr Apoptosis Induction qHTS against the NCATS CANVASS Library (AID 1347361)
Outline: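 500 HEK293 cells/well; cpds pin-transferred, 11-pt conc series; 12 h, 37 degrees C/5% CO2; Caspase-Glo 3/7 added, 15 min RT dark; luminescence.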

[7] = target: Luciferin 4-monooxygenase (Photinus pyralis) (UniProt P08659); assay: Firefly luciferase counterscreen qHTS: Assay Interference Panel against the NCATS CANVASS Library (AID 1347363); also: series mostly up to about 57 µM
Luciferin 4-monooxygenase (Photinus pyralis), sequence (P08659 whole entry, looked up): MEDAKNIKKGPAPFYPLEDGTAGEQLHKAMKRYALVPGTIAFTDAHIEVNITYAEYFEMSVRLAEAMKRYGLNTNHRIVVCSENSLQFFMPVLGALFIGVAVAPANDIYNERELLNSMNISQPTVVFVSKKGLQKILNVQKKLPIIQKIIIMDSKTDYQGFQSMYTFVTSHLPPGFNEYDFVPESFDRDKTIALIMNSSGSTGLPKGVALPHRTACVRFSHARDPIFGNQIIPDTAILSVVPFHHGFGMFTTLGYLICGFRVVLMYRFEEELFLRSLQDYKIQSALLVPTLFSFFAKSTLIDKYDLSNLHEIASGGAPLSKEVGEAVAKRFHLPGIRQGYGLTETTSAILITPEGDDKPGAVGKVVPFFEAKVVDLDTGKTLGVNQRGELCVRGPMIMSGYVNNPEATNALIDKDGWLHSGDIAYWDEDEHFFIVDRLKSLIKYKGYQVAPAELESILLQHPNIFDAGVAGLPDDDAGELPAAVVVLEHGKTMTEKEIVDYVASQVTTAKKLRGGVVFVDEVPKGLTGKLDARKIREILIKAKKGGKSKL
Outline: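 Purified P. pyralis luciferase (0.04 ug/mL, 4x reagent) added to Tris-acetate buffer with 0.013 mM D-luciferin, 0.013 mM ATP and 13.3 mM Mg-acetate; compounds preincubated 15 min, then luminescence read after 5 min, RT.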

[8] = G06 Cancer Cell Toxicity qHTS against the NCATS CANVASS Library (AID 1347368); also: nearly all actives have a fitted effect of over 60% in size; also: potency is read from the fitted curve at half-maximal effect
Outline: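 Cells were plated at 500 per well, then compounds were added over an 11-point range. After 72 hr at 37C, CellTiterGlo was added and luminescence measured as ATP content.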

[9] = MCF7 Cancer Cell Toxicity qHTS against the NCATS CANVASS Library (AID 1347369)
Outline: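 Luminescent ATP signal (CellTiterGlo) served as the cytotoxicity read-out after MCF7 breast cancer cells had been incubated 72 hr at 37C with natural products in an 11-point titration.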

[10] = J3T Cancer Cell Toxicity qHTS against the NCATS CANVASS Library (AID 1347371); also: potency is read from the fitted curve at half-maximal effect
Outline: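 Luminescence from CellTiterGlo, reporting cellular ATP, serves as the viability measure after 72 hr compound treatment of J3T canine glioma cells seeded at 500 cells/well.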

[11] = target: Nuclear receptor subfamily 1 group I member 3 (Homo sapiens) (UniProt Q14994); assay: qHTS for Constitutive Androstane Receptor (CAR) Antagonist screened against the NCATS CANVASS Library (AID 1347372);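 also: cells stimulated with 50 nM CITCO agonist so inhibition reflects antagonism; luciferase from CYP2B6 promoter reporter driven by hCAR in HepG2 cells; series mostly up to about 46 µM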
Nuclear receptor subfamily 1 group I member 3 (Homo sapiens), sequence (Q14994 whole entry, looked up): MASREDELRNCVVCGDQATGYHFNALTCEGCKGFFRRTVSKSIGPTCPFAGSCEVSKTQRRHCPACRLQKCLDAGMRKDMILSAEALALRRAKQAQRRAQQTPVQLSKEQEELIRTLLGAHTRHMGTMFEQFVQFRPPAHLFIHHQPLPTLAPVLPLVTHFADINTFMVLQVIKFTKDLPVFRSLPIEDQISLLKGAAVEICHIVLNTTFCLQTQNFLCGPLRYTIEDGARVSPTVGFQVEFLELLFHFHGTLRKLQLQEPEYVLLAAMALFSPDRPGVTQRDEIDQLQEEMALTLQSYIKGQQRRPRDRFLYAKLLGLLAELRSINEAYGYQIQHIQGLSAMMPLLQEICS
Outline: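 Luminescence readout (ONE-Glo, 30 min RT) of CYP2B6-2.2kb reporter in HepG2-hCAR cells after 24hr, 37C treatment with compound against 50 nM CITCO; CellTiter-Fluor viability read beforehand.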

[12] = target: Nuclear receptor subfamily 1 group I member 3 (Homo sapiens) (UniProt Q14994); assay: qHTS for Constitutive Androstane Receptor (CAR) Agonist screened against the NCATS CANVASS Library (AID 1347373);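 also: every well also contained 1.5 µM PK11195 alongside the test compound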
Outline: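 Cells were plated and allowed to attach for 4hr, then dosed with compound in an 11-point series alongside 1.5uM PK11195. After 24hr at 37C, viability was measured fluorometrically and CAR-driven CYP2B6 reporter luminescence was recorded.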

[13] = 10-beta competent E. coli microbial cell viability qHTS against the NCATS CANVASS Library (AID 1347376); also: series mostly up to about 46 µM
Outline: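 Bacterial suspension diluted to 0.2 OD was dosed with compounds, 11-point series, then held overnight at 37C. BacTiter-Glo reagent was added, and after 20 min at room temperature ATP-dependent luminescence was measured.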

[14] = DH5-alpha competent E. coli microbial cell viability qHTS against the NCATS CANVASS Library (AID 1347377); details: outcome: dose series up to 46.1 µM unless noted
Outline: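 Bacteria were dispensed at 0.2 OD, then compounds were pin-transferred. Plates were incubated overnight at 37C, after which BacTiter-Glo was added and luminescence measured 20 min later.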

[15] = qHTS for H2AX Agonists against the NCATS CANVASS Library (AID 1347378)
Outline: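 TR-FRET readout (ex 320 nm, em 665/620 nm ratio) of phospho-H2AX (S139) in CHO-K1 lysates. Cells treated 3 hr at 37C with compound titration, 0.76% DMSO; lysis 30 min, antibody detection 24 hr at RT.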

[16] = Inflammasome Signaling qHTS Counterscreen: IL-1-beta AlphaLISA counterscreen against the NCATS CANVASS Library (AID 1347381);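 also: cell-free check with purified IL-1β in medium and no THP-1 cells; series mostly up to about 57 µM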
Outline: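 Purified IL-1-beta (4 pg/well) + compound, 11-pt conc. series; acceptor beads 6 ug/mL + biotin-Ab 0.6 nM final, 1 h RT; SA-donor 24 ug/ml final, 30 min dark RT; read ex 680/em 615.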

[17] = KB-3-1 Cancer Cell Toxicity qHTS against the NCATS CANVASS Library (AID 1347366); also: series mostly up to about 46 µM; nearly all actives have a fitted effect of over 75% in size
Outline: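 500 KB-3-1 cells/well; compounds pin-transferred, 11-pnt series; 72 hr, 37C/5% CO2; CellTiter-Glo, 10 min RT; luminescence read-out.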

[18] = qHTS for Inflammasome Signaling Inhibitors: IL-1-beta AlphaLISA screen against the NCATS CANVASS Library (AID 1347379);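 also: human THP-1 cells primed with LPS then triggered with ATP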
Outline: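 Secreted IL-1B from human THP-1 cells quantified by AlphaLISA 16 hr after compound addition (final up to 57.5 uM). A 1 hr compound pretreatment preceded inflammasome activation with 250 ng/mL LPS plus 1.25 mM ATP (final).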

[19] = qHTS assay for small molecule disruptors of mitochondrial membrane potential screened against the NCATS CANVASS Library (AID 1347389); also: series mostly up to about 46 µM; nearly all actives have a fitted effect of over 60% in size
Outline: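 Mitochondrial depolarization in HepG2 cells is scored as a falling aggregate-to-monomer fluorescence ratio after 1 hr compound exposure and 30 min staining with Mito-MPS dye at 37C, each compound tested as an 11-point titration.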

[20] = qHTS for inhibitors of Wild type Zika virus screened against the NCATS CANVASS Library (AID 1347396);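 also: ATP luminescence of surviving cells so rescue from viral cell killing; series mostly up to about 46 µM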
Outline: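 Using ATP-based luminescence (CellTiter Glo), this screen scores rescue of Vero 766 cells from wild-type Zika killing at 72 h post-infection. Compounds are tested in a concentration series.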

Measured: Potency

COc1c(O)cc(O)c2c(=O)cc(-c3ccccc3)oc12
not listed: [17] | [18] | [19] | [20]
inactive: all other assays above

C[C@@]12CCC[C@@](C)(C(=O)OP(=O)(O)OC[C@H]3O[C@@H](n4cnc5c(N)ncnc54)[C@H](O)[C@@H]3O)[C@H]1C[C@@H](O)[C@@]13C[C@@H](CC[C@@H]21)[C@](C)(O)C3
active: [8] 14.8 µM | [10] 16.6 µM
not listed: [14] | [15]
inactive: all other assays above

O=C1CCC(=O)N(O)CCCCCNC(=O)CCC(=O)N(O)CCCCCNC(=O)CCC(=O)N(O)CCCCCN1
active: [8] 8.33 µM
not listed: [9] | [17]
inactive: all other assays above
